This is part of a sample that, as a whole, favours compounds with a hit. Of some 79,000 tested, about 15% had one in any assay. The source made the active and inactive calls. No stated cut-off is given here; in the data, active means growth inhibition above about 70%; inactive means the rest.
How the values were obtained:
[1] = NCI Yeast Anticancer Drug Screen. Data for the rad50 strain (AID 155);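 further: 0% = growth of vehicle-only cultures of the same strain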; details: S. cerevisiae rad50 strain growth inhibition, stronger effect = higher value
Outline: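 Relative growth inhibition (compound vs vehicle) was measured in yeast with a defined repair-gene alteration.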

[2] = NCI Yeast Anticancer Drug Screen. Data for the mec2-1 strain (AID 157); details: S. cerevisiae mec2-1 strain, stronger effect = higher value
Outline: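 Vehicle-treated cultures served as reference for growth inhibition of compound-exposed mec2-1 yeast.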

[3] = NCI Yeast Anticancer Drug Screen. Data for the sgs1 mgt1 strain (AID 161);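 further: 0% = growth of cultures given vehicle only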; details: S. cerevisiae sgs1 mgt1 strain, stronger effect = higher value
Outline: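 Genetically altered yeast, compound exposure, growth inhibition relative to vehicle.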

[4] = NCI Yeast Anticancer Drug Screen. Data for the cln2 rad14 strain (AID 165);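 further: 0% = growth equal to vehicle treated cultures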; details: S. cerevisiae cln2 rad14 strain, stronger effect = higher value
Outline: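 Each compound was tested on cln2 rad14 yeast. Inhibition of growth was calculated against vehicle-exposed controls.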

[5] = NCI Yeast Anticancer Drug Screen. Data for the bub3 strain (AID 167); details: S. cerevisiae bub3 mutant strain, stronger effect = higher value
Outline: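 Screening used yeast with an engineered genetic alteration affecting cell cycle control. Compound-exposed cultures were compared with vehicle cultures, and reduced growth was taken as inhibition.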

[6] = NCI Yeast Anticancer Drug Screen. Data for the mlh1 rad18 strain (AID 175); details: S. cerevisiae mlh1 rad18 strain growth inhibition, stronger effect = higher value
Outline: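 Vehicle-treated cultures served as the reference for growth inhibition in a yeast strain carrying DNA damage repair alterations exposed to each compound.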

[7] = at 5.0 µM (retest, dose inferred, filed as 0.5)
[8] = at 50.0 µM (retest, dose inferred, filed as 5.0)

Measured: growth inhibition

CC1OC(CC(=O)O)Cc2c1c(O)c1c(O)cc(-c3cc(=O)c4c(=O)c5c(c(=O)c=4c3=O)CC(CC(=O)O)OC5C)c(O)c1c2O (configuration not stated)
inactive: [1]; [7] -3% | [1]; [8] 6% | [1]; at 50.0 µM -7.4% | [2]; [7] 3% | [2]; [8] 2% | [2]; at 50.0 µM 7.35% | [3]; [7] -1% | [3]; [8] 2% | [3]; at 50.0 µM 54.4% | [4]; [7] 1% | [4]; [8] 29% | [4]; at 50.0 µM -24.4% | [5]; [7] 22% | [5]; [8] 14% | [5]; at 50.0 µM 11.3% | [6]; [7] 0% | [6]; [8] 2% | [6]; at 50.0 µM 15.7%

CN(C)CC(C)(CN(C)C)C(=O)/C=C/c1ccc(Cl)c(Cl)c1
active: [1]; [8] 98% | [1]; at 50.0 µM 99.7% | [2]; [8] 99% | [2]; at 50.0 µM 99.8% | [3]; [8] 98% | [3]; at 50.0 µM 99.8% | [4]; [8] 99% | [4]; at 50.0 µM 99% | [5]; [8] 100% | [5]; at 50.0 µM 99.5% | [6]; [8] 99% | [6]; at 50.0 µM 99.6%
inactive: [1]; [7] 27% | [2]; [7] 18% | [3]; [7] 38% | [4]; [7] 13% | [5]; [7] 12% | [6]; [7] 41%

COc1cc(/C=C2\CC(C)C/C(=C\c3ccc(O)c(OC)c3)C2=O)ccc1O (configuration not stated)
inactive: [6]; at 50.0 µM 66.5%
active: [1]; [7] 84% | [1]; [8] 83% | [1]; at 50.0 µM 74.5% | [2]; [7] 91% | [2]; [8] 89% | [2]; at 50.0 µM 83.6% | [3]; [7] 92% | [3]; [8] 90% | [3]; at 50.0 µM 77.7% | [4]; [7] 70% | [4]; [8] 89% | [4]; at 50.0 µM 81.6% | [5]; [7] 91% | [5]; [8] 89% | [5]; at 50.0 µM 80.8% | [6]; [7] 84% | [6]; [8] 90%

CN(C)CCN(C)CCC(=O)/C=C/c1ccccc1
active: [1]; [7] 95% | [1]; [8] 99% | [1]; at 50.0 µM 87.9% | [2]; [7] 100% | [2]; [8] 99% | [2]; at 50.0 µM 84.3% | [3]; [7] 98% | [3]; [8] 99% | [3]; at 50.0 µM 99.5% | [4]; [7] 86% | [4]; [8] 99% | [4]; at 50.0 µM 96% | [5]; [7] 99% | [5]; [8] 99% | [5]; at 50.0 µM 98.2% | [6]; [7] 99% | [6]; [8] 99% | [6]; at 50.0 µM 99.5%

Cc1ccc2c(c1)C1C(CC2)C2C(=O)OC(=O)C2C2CCc3ccc(C)cc3C21 (configuration not stated)
inactive: [1]; [7] 35% | [1]; at 50.0 µM 35.4% | [2]; [7] 21% | [2]; at 50.0 µM 14.3% | [3]; [7] 6% | [3]; at 50.0 µM 1.35% | [4]; [7] 20% | [4]; at 50.0 µM 0.4% | [5]; [7] 19% | [5]; at 50.0 µM 10.3% | [6]; [7] 29% | [6]; at 50.0 µM 38.4%
active: [1]; [8] 97% | [2]; [8] 98% | [3]; [8] 99% | [4]; [8] 90% | [5]; [8] 97% | [6]; [8] 98%

C=CCCCCCCCCC(=O)OCC=C
inactive: [1]; [7] 0% | [1]; [8] 4% | [1]; at 50.0 µM -2.1% | [2]; [7] 6% | [2]; [8] 3% | [2]; at 50.0 µM -18.1% | [3]; [7] 4% | [3]; [8] 9% | [3]; at 50.0 µM 16.4% | [4]; [7] 0% | [4]; [8] 0% | [4]; at 50.0 µM 26.6% | [5]; [7] -3% | [5]; [8] -4% | [5]; at 50.0 µM 10.9% | [6]; [7] -2% | [6]; [8] -1% | [6]; at 50.0 µM 9.2%

O=c1oc(-c2ccccc2)nc2ccccc12
inactive: [1]; [7] 4% | [1]; [8] 41% | [2]; [7] 4% | [2]; [8] 17% | [2]; at 50.0 µM 31.2% | [3]; [7] 0% | [3]; [8] 9% | [3]; at 50.0 µM 58.9% | [4]; [7] 4% | [4]; [8] 4% | [4]; at 50.0 µM 27.5% | [5]; [7] 0% | [5]; [8] 11% | [5]; at 50.0 µM 38.9% | [6]; [7] -4% | [6]; [8] 20% | [6]; at 50.0 µM 42.8%
active: [1]; at 50.0 µM 76.5%

COC(=O)c1nc(=S)[nH]c(C(=O)OC)c1C(=O)c1ccc(O)c(OC)c1
active: [1]; [8] 95% | [1]; at 50.0 µM 98.5% | [2]; [8] 97% | [2]; at 50.0 µM 78.3% | [3]; [8] 96% | [3]; at 50.0 µM 98.4% | [4]; [8] 90% | [5]; [8] 96% | [5]; at 50.0 µM 84.3% | [6]; [8] 97% | [6]; at 50.0 µM 96.3%
inactive: [1]; [7] -6% | [2]; [7] -7% | [3]; [7] -16% | [4]; [7] -4% | [4]; at 50.0 µM 47% | [5]; [7] 1% | [6]; [7] 7%

CCCCCCCCCCCCCCCCCc1nnc(N)o1
inactive: [1]; [7] 1% | [1]; [8] 24% | [1]; at 50.0 µM -11.8% | [2]; [7] 7% | [2]; [8] 33% | [2]; at 50.0 µM -0.5% | [3]; [7] 18% | [3]; [8] 51% | [3]; at 50.0 µM 19% | [4]; [7] 1% | [4]; [8] 36% | [4]; at 50.0 µM 45.6% | [5]; [7] 6% | [5]; [8] 40% | [5]; at 50.0 µM 11.2% | [6]; [7] 6% | [6]; [8] 25% | [6]; at 50.0 µM -3.6%
